Hits are enriched below; roughly 4% of the tested compounds scored in any of these assays.
Peg3 prom inh = Peg3 promoter activity inhibition | HeLa PEG-Prom luciferase reporter, luminescence, overnight | inhibition, % at 20 µM | 360,000 tested, 1.7% active | AID 588405;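 active = inhibition of at least 50% at 20 µM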
TROY NFkB inh = TROY signaling inhibition; Q293 LMP1-TROYcd NF-kB luciferase reporter, 4 h; inhibition, % at 10 µM; 360,000 tested, 0.98% active;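 active = compounds whose plate-normalised and pattern-corrected inhibition of the luciferase reporter signal at the single screening dose is 50% or more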
KKLEB cytotox = reduces viability of KKLEB cystic fibrosis airway cells; KKLEB CF airway cells viability, ATPlite luminescence, overnight; hits give low values; cells stimulated with P. aeruginosa culture filtrate; activity change (cytotoxicity), % at 5 µM; 360,000 tested, 0.36% active;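 active = corrected activity change at or below -50% at 5 µM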
CF NFkB inh = blocks PAF-induced NF-kB reporter in cystic fibrosis cells; KKLEB NF-kB-GFP reporter, GFP fluorescence overnight; inhibition, % at 5 µM; 360,000 tested, 0.86% active; AID 588850;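 active = at least 50% inhibition at 5 µM, scaled per plate between neutral and stimulator controls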;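 note: PAF is a Pseudomonas aeruginosa culture filtrate used as stimulus; plate controls were PAF-stimulated DMSO wells for no effect and unstimulated DMSO wells for full effect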
TWEAK Fn14 block = blocks TWEAK-Fn14 interaction in a reporter cell assay | TWEAK-stimulated Fn14 reporter cells, luciferase luminescence, 8 h | inhibition, % at 10 µM | 360,000 tested, 2% active; in the data active = inhibition above about 50%
HIF-2a block = blocks HIF-2a reporter activity; 360,000 tested, 0.72% active; 786-0 RCC cells HIF-2a reporter, luciferase luminescence, overnight; inhibition, % at 18.8 µM;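 active = inhibition of the luminescence signal of 40% or more relative to plate controls, in a single-dose primary screen at 18.75 µM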
The depositor's hits bear a star.

Results for CC(=O)c1ccc(N2CCN(S(=O)(=O)c3ccc4c5c3CC(=O)N5CC(C)S4)CC2)cc1 (configuration not stated) ?
Peg3 prom inh: 10.9; TROY NFkB inh: 1.9; KKLEB cytotox: -10.5; CF NFkB inh: -16.0; TWEAK Fn14 block: 22.8; HIF-2a block: -5.8

How did CCOC(=O)c1ccc(-c2ccc(/C=C(\C#N)C(=O)NCc3cccs3)o2)cc1 do in these assays?
Peg3 prom inh: 71.5*; TROY NFkB inh: -4.1; KKLEB cytotox: 3.9; CF NFkB inh: 1.8; TWEAK Fn14 block: -120.9; HIF-2a block: 4.8

What do the screens show for `Cc1cc(N2CCN(C)CC2)ccc1NC(=O)c1ccc(-c2ccc(Cl)cc2)o1`?
Peg3 prom inh: 90.4*; TROY NFkB inh: 79.7*; KKLEB cytotox: -12.5; CF NFkB inh: 12.0; TWEAK Fn14 block: 94.2*; HIF-2a block: 41.1*

Results for CCN(CC(=O)Nc1c(F)cccc1F)C(=O)c1ccc(OC)c(S(=O)(=O)NC2CCCC2)c1 ?
Peg3 prom inh: 5.5; TROY NFkB inh: 0.7; KKLEB cytotox: -5.1; CF NFkB inh: -31.2; TWEAK Fn14 block: -4.9; HIF-2a block: 2.5

How did O=C(NNC(=S)NC(=O)c1ccccc1Cl)c1cccc([N+](=O)[O-])c1 do in these assays?
Peg3 prom inh: 7.1; TROY NFkB inh: 15.3; KKLEB cytotox: 8.3; CF NFkB inh: -9.8; TWEAK Fn14 block: 2.0; HIF-2a block: 14.5

How did CC(=O)Nc1ccc(SCC(=O)c2cc(C)n(-c3ccccc3F)c2C)cc1 do in these assays?
Peg3 prom inh: 17.8; TROY NFkB inh: 66.1*; KKLEB cytotox: 11.3; CF NFkB inh: -24.8; TWEAK Fn14 block: 86.7*; HIF-2a block: 50.4*

What do the screens show for `Cc1ccc(NS(=O)(=O)c2cc(NC(=O)C(C)Oc3ccccc3)ccc2C)c(C)c1` (configuration not stated)?
Peg3 prom inh: 26.5; TROY NFkB inh: 23.2; KKLEB cytotox: 2.3; CF NFkB inh: 9.7; TWEAK Fn14 block: 11.4; HIF-2a block: 27.7

Results for O=C(c1ccc(Cn2cc(Br)cn2)o1)N1N=C(C(F)F)CC1(O)C(F)F (configuration not stated) ?
Peg3 prom inh: -3.1; TROY NFkB inh: -11.8; KKLEB cytotox: 4.1; CF NFkB inh: -7.0; TWEAK Fn14 block: -2.1; HIF-2a block: 14.4

How did COc1ccc(C2=NN(C(=O)COc3ncnc4ccccc34)C(c3ccco3)C2)cc1 (configuration not stated) do in these assays?
Peg3 prom inh: 38.5; TROY NFkB inh: 7.3; KKLEB cytotox: -20.9; CF NFkB inh: 17.4; TWEAK Fn14 block: -64.9; HIF-2a block: -0.4

What do the screens show for `O=C(Nc1ccccc1)c1ccccc1NS(=O)(=O)c1ccc(Cl)s1`?
Peg3 prom inh: 44.5; TROY NFkB inh: 62.8*; KKLEB cytotox: -36.0; CF NFkB inh: 45.2; TWEAK Fn14 block: 22.9; HIF-2a block: 9.9

Results for c1ccc(-c2cn3ccccc3n2)cc1 ?
Peg3 prom inh: -211.8; TROY NFkB inh: -28.6; KKLEB cytotox: -15.3; CF NFkB inh: -1.2; TWEAK Fn14 block: 42.1; HIF-2a block: -143.1

How did COc1ccc(-c2sc3cc4c(cc3c2-c2ccc(OCCN3CCCCC3)cc2)OCO4)cc1 do in these assays?
Peg3 prom inh: 89.7*; TROY NFkB inh: -4.0; KKLEB cytotox: -77.6*; CF NFkB inh: 71.8*; TWEAK Fn14 block: -30.4; HIF-2a block: 10.8

Results for Oc1ccc(C[C@H]2CN([C@@H](Cc3cccc(O)c3)CN3CCC[C@@H]3CN3C(=S)NC[C@@H]3Cc3ccccc3)C(=S)N2CC2CCCCC2)cc1 ?
Peg3 prom inh: 105.0*; TROY NFkB inh: 17.1; KKLEB cytotox: -17.7; CF NFkB inh: 47.8; TWEAK Fn14 block: 55.5*; HIF-2a block: -58.3

Results for CCOC(=O)c1ccc(Nc2ncnc3ccc(C)cc23)cc1 ?
Peg3 prom inh: -5.7; TROY NFkB inh: 11.7; KKLEB cytotox: -2.6; CF NFkB inh: 30.7; TWEAK Fn14 block: 20.4; HIF-2a block: 23.2

What do the screens show for `COc1cc(OC)c2c(-c3ccccc3)cc(=O)oc2c1C(CCN1CCCC(C)C1)c1ccc(N(C)C)cc1` (configuration not stated)?
Peg3 prom inh: 78.3*; TROY NFkB inh: 7.8; KKLEB cytotox: -24.9; CF NFkB inh: 31.4; TWEAK Fn14 block: 3.8; HIF-2a block: 24.6

Results for COc1ccc(/C=N/NC(=O)c2cc(C)n(-c3ccccc3)c2C)cc1OC ?
Peg3 prom inh: -65.1; TROY NFkB inh: 61.6*; KKLEB cytotox: 0.7; CF NFkB inh: 9.7; TWEAK Fn14 block: 14.1; HIF-2a block: -47.1

What do the screens show for `CCOC(=O)N1CCN(C(=O)CCN2C(=O)/C(=C\c3ccc(OC)c(OC)c3)SC2=S)CC1`?
Peg3 prom inh: 13.9; TROY NFkB inh: 16.9; KKLEB cytotox: 4.2; CF NFkB inh: -2.0; TWEAK Fn14 block: 27.7; HIF-2a block: 11.7

Results for COc1ccc(-c2ccc3c(c2)C2CC3CCN2)cc1 (configuration not stated) ?
Peg3 prom inh: -7.5; TROY NFkB inh: -21.4; KKLEB cytotox: 5.2; CF NFkB inh: 13.0; TWEAK Fn14 block: 5.8; HIF-2a block: 3.8

What do the screens show for `CC(Nc1cccc2ccccc12)C(=O)N/N=C/c1ccc([N+](=O)[O-])cc1` (configuration not stated)?
Peg3 prom inh: 38.7; TROY NFkB inh: 44.7; KKLEB cytotox: 3.6; CF NFkB inh: -38.9; TWEAK Fn14 block: 100.3*; HIF-2a block: 6.1

What do the screens show for `O=C(Cc1cccs1)Nc1cccc(-c2nc3cc4ccccc4cc3[nH]2)c1`?
Peg3 prom inh: -48.8; TROY NFkB inh: 57.3*; KKLEB cytotox: -70.8*; CF NFkB inh: 80.8*; TWEAK Fn14 block: 73.5*; HIF-2a block: -382.0

Results for COc1ccc(C2(C(=O)Nc3ccccc3)CCOCC2)cc1 ?
Peg3 prom inh: 18.9; TROY NFkB inh: 1.5; KKLEB cytotox: 5.0; CF NFkB inh: -10.2; TWEAK Fn14 block: 67.1*; HIF-2a block: 4.2

How did c1ccc2nc(-c3ccncc3)ccc2c1 do in these assays?
Peg3 prom inh: -182.2; TROY NFkB inh: -21.2; KKLEB cytotox: -6.7; CF NFkB inh: 6.9; TWEAK Fn14 block: -16.9; HIF-2a block: -192.9

What do the screens show for `S=C1c2ccccc2CN1c1ccccc1`?
Peg3 prom inh: -125.1; TROY NFkB inh: -52.1; KKLEB cytotox: 12.5; CF NFkB inh: -9.7; TWEAK Fn14 block: -21.5; HIF-2a block: -146.2

How did O=C(COC(=O)C12CC3CC(CC(O)(C3)C1)C2)Nc1ccccc1OC(F)F do in these assays?
Peg3 prom inh: 10.1; TROY NFkB inh: 2.6; KKLEB cytotox: -5.5; CF NFkB inh: 6.2; TWEAK Fn14 block: 0.2; HIF-2a block: 3.8

What do the screens show for `COC(=O)c1cnn(-c2cc(Oc3cccc(C)c3)ncn2)c1N`?
Peg3 prom inh: -110.3; KKLEB cytotox: 2.4; CF NFkB inh: 0.6; TWEAK Fn14 block: 91.0*; HIF-2a block: -61.1

Results for CC(=O)c1ccc(N2CCC(c3cc(-c4ccc(Cl)cc4)n[nH]3)CC2)c([N+](=O)[O-])c1 ?
Peg3 prom inh: 22.9; TROY NFkB inh: 48.5; KKLEB cytotox: 1.8; CF NFkB inh: -11.8; TWEAK Fn14 block: 62.0*; HIF-2a block: -15.6
